In article PMC10668032, “Altered binding affinity of SIX1-Q177R correlates with enhanced WNT5A and WNT pathway effector expression in Wilms tumor”:
The full ranking holds about 33,000 sequences; the median of “e-score” is about -0.05, and the highest 2% start at about 0.38. For the sample, the highest values were picked, then their nearest neighbours and some sequences at random.

The sequences below were run against T1, SIX1-Q177R homeodomain (human, UniProt Q15475 108-198, Q177R) (assay: universal protein binding microarray; Universal all-10-mer PBM (8x60K, AMADID 030236), 300 nM GST-tagged protein, Alexa Fluor 488 anti-GST; buffer, salt, pH and temperature not stated (as in Berger); high values mean tight binding). Details: protein: ivt; tags: N-terminal GST; dsDNA, one strand shown.
T1 sequence: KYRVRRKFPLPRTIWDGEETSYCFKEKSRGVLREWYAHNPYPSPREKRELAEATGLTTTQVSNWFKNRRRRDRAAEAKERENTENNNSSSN
In short: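 Binding of GST-tagged homeodomains is given as 8-mer E-scores from the Universal PBM Analysis Suite. The proteins were produced by in vitro transcription/translation, quantified by anti-GST western blot against a recombinant GST standard curve, and applied in duplicate at 300 nM final concentration to universal 'all 10-mer' protein binding microarrays (8×60K format).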

Row | Sequence | binding signal [E-score]
1 | CCCCCGGG | 0.195 ± 0.00105
2 | AACACCGT | 0.4669 ± 0.00366
3 | ACTTACAC | 0.449 ± 0.0178
4 | CGCATACA | 0.185 ± 0.00496
5 | CCAACACA | 0.163 ± 0.0809
6 | CCTATCAC | 0.173 ± 0.0477
7 | GCGGATAA | 0.162 ± 0.0348
8 | CACTATCC | 0.196 ± 0.0388
9 | ACCTTACA | 0.192 ± 0.02
10 | ATTGTGTA | 0.151 ± 0.0397
11 | CAGAACAC | 0.3812 ± 0.000905
12 | CACCTCCA | 0.293 ± 0.0179
13 | GATCCCCA | 0.267 ± 0.0387
14 | ATACCACG | 0.216 ± 0.0275
15 | AAGAACAC | 0.423 ± 0.0082
16 | ACACCTCC | 0.4719 ± 0.000629
17 | TACTCCCA | 0.16 ± 0.038
18 | ATACCCTA | 0.312 ± 0.0168
19 | GGGGGTTA | 0.293 ± 0.0288
20 | GGGTCAAC | 0.223 ± 0.0249
21 | CCCCTCGC | 0.169 ± 0.0263
22 | CCGATCCA | 0.188 ± 0.0051
23 | AAGTGTCT | 0.346 ± 0.0141
24 | AGAGGTGC | 0.19 ± 0.0288
25 | ACCCGAGT | 0.259 ± 0.0341

Row | Sequence | binding signal [E-score]
26 | CACCCTTA | 0.263 ± 0.0167
27 | CCCCGCCG | 0.241 ± 0.0442
28 | GGCGAGGA | 0.174 ± 0.0324
29 | ATTGATCC | 0.187 ± 0.0355
30 | CACCGCGA | 0.238 ± 0.0133
31 | GACGATAC | 0.205 ± 0.0214
32 | ACTGATCC | 0.16 ± 0.00427
33 | CCGACCCG | 0.176 ± 0.00738
34 | ACCCGGCG | 0.235 ± 0.0231
35 | AACTGTGT | 0.159 ± 0.066
36 | TACACCCA | 0.4707 ± 0.00252
37 | CCTGAACA | 0.254 ± 0.00385
38 | CGTGACAC | 0.454 ± 0.00689
39 | TGCCGACA | 0.177 ± 0.00329
40 | ACACGGTC | 0.4128 ± 0.00131
41 | AACACGCT | 0.379 ± 0.00919
42 | CACTCGTA | 0.152 ± 0.0172
43 | GACGGTGC | 0.175 ± 0.00182
44 | GGGTAAAC | 0.193 ± 0.00601
45 | GAGGTATC | 0.337 ± 0.00525
46 | CACTATAC | 0.261 ± 0.0244
47 | ACCCTACG | 0.164 ± 0.0266
48 | ACCCTGGG | 0.238 ± 0.00896
49 | ACCATGGT | 0.2 ± 0.05
50 | ACCCCACG | 0.267 ± 0.00597

Row | Sequence | binding signal [E-score]
51 | CATGCACC | 0.165 ± 0.0266
52 | GAACACTA | 0.356 ± 0.0123
53 | GGCGATAC | 0.174 ± 0.0165
54 | CGGTGCCA | 0.19 ± 0.0233
55 | CACCTCAG | 0.26 ± 0.0094
56 | CACGAGAA | 0.2024 ± 0.00175
57 | AGGTGTTA | 0.463 ± 0.00921
58 | ACCCGCCG | 0.258 ± 0.00942
59 | CCCCGACC | 0.15745 ± 0.000156
60 | CTCGGATA | 0.188 ± 0.0289
61 | CAGTGTAC | 0.4035 ± 0.00271
62 | AGACCCCC | 0.214 ± 0.0497
63 | CCTCTCGA | 0.17 ± 0.0627
64 | ACACACGG | 0.301 ± 0.0255
65 | GAGGACAC | 0.401 ± 0.00566
66 | ACACAGGG | 0.158 ± 0.0633
67 | CGTGACTC | 0.207 ± 0.00528
68 | CACCTTTA | 0.223 ± 0.0267
69 | CGGGTATC | 0.374 ± 0.0147
70 | CCCCGGAG | 0.261 ± 0.00517
71 | AGGGTGTG | 0.4 ± 0.015
72 | ATTAAAAC | 0.158 ± 0.019
73 | AACGGTGT | 0.4669 ± 0.000509
74 | AGGTACTA | 0.1967 ± 0.000601
75 | CGGGGTAG | 0.221 ± 0.00415

Row | Sequence | binding signal [E-score]
76 | GACTCCGA | 0.198 ± 0.0344
77 | TGTACCAA | 0.164 ± 0.0254
78 | CCCGCCGC | 0.184 ± 0.0289
79 | CTTTGACA | 0.219 ± 0.022
80 | GCCTACAC | 0.442 ± 0.0046
81 | ACTCACAC | 0.3 ± 0.0164
82 | CACCACCA | 0.329 ± 0.0106
83 | TAGAGTAA | 0.199 ± 0.00264
84 | GTGTAGGA | 0.4 ± 0.00559
85 | CACTAATC | 0.172 ± 0.0411
86 | CCTGCACC | 0.16 ± 0.00461
87 | ATTGGTGC | 0.1599 ± 0.00112
88 | CCCCCCGC | 0.248 ± 0.0302
89 | GTGTAGTA | 0.464 ± 0.0137
90 | AGTGTTCA | 0.343 ± 0.0114
91 | GGACACAC | 0.382 ± 0.0328
92 | ATCTACAC | 0.404 ± 0.0153
93 | GCCTACGC | 0.167 ± 0.0292
94 | TATTTACA | 0.311 ± 0.0362
95 | CGTAGGTA | 0.209 ± 0.00643
96 | CGACCCCC | 0.256 ± 0.0448
97 | CACGGGAG | 0.17 ± 0.0204
98 | CCGGACGA | 0.185 ± 0.0376
99 | CACCAGAC | 0.338 ± 0.00569
100 | ACGGTCTC | 0.153 ± 0.00373

Row | Sequence | binding signal [E-score]
101 | CCTTGTAA | 0.244 ± 0.024
102 | GATGTGTA | 0.19 ± 0.00781
103 | ATCGACAC | 0.436 ± 0.0239
104 | TCACCCCA | 0.184 ± 0.0578
105 | CAAGGGTG | 0.252 ± 0.0109
106 | CAGTACCG | 0.185 ± 0.0235
107 | CCCGCCGG | 0.245 ± 0.0587
108 | CCGGATCC | 0.249 ± 0.0202
109 | AGGTGTGA | 0.4098 ± 0.00286
110 | ATGTGTAG | 0.183 ± 0.0469
111 | GGATAACA | 0.204 ± 0.00942
112 | CACCTGTA | 0.232 ± 0.0126
113 | ATTGATAC | 0.196 ± 0.00402
114 | ATCCCCCG | 0.266 ± 0.0176
115 | ACGTGGTG | 0.3594 ± 0.00155
116 | ACCCTGTG | 0.207 ± 0.0277
117 | ACCCTAGG | 0.1523 ± 0.00136
118 | AATGACCC | 0.181 ± 0.0204
119 | CGCGGGCA | 0.276 ± 0.0364
120 | AGTGACTC | 0.193 ± 0.0365
121 | CACATTTC | 0.186 ± 0.0176
122 | CCCCCCGA | 0.314 ± 0.0156
123 | CATGGACA | 0.216 ± 0.0185
124 | ATCTGACA | 0.275 ± 0.0351
125 | TCTTGACA | 0.167 ± 0.0124

Row | Sequence | binding signal [E-score]
126 | GACCCCGC | 0.248 ± 0.0275
127 | GTGTGTAA | 0.337 ± 0.0168
128 | CGTCACAC | 0.288 ± 0.0273
129 | ACCCGGAA | 0.272 ± 0.0105
130 | AGGTGTTC | 0.457 ± 0.00831
131 | GTATCTCA | 0.158 ± 0.00253
132 | AGAGTATC | 0.238 ± 0.0465
133 | ACCCCATG | 0.226 ± 0.0299
134 | CGTTACCC | 0.207 ± 0.026
135 | AGGCTACC | 0.187 ± 0.00757
136 | GCACACTA | 0.2
137 | ATTGCGTG | 0.183 ± 0.0294
138 | CAGCTACA | 0.191 ± 0.0188
139 | ACACGTCG | 0.323 ± 0.0129
140 | AACCCAGA | 0.214 ± 0.0243
141 | TAGTGTCA | 0.454 ± 0.00792
142 | GGGGTTCA | 0.256 ± 0.0435
143 | ACCCCAAT | 0.266 ± 0.0184
144 | GATAATAC | 0.1568 ± 0.000269
145 | CCGGTGCA | 0.203 ± 0.0164
146 | CATGGTGG | 0.192 ± 0.00214
147 | ACCGAATA | 0.155 ± 0.00809
148 | CGACCTCA | 0.168 ± 0.0123
149 | CAGGACAC | 0.423 ± 0.02
150 | CGGCGTAC | 0.209 ± 0.00229

Row | Sequence | binding signal [E-score]
151 | ACGACACT | 0.4277 ± 0.00127
152 | CCGGGTCG | 0.248 ± 0.0288
153 | CACGTGGA | 0.243
154 | GTGTCACA | 0.462 ± 0.00507
155 | GCACCCTA | 0.226 ± 0.0182
156 | ACTCCCGC | 0.253 ± 0.0194
157 | ACCCTCCA | 0.175 ± 0.00491
158 | CAACACCA | 0.4741 ± 0.00414
159 | GGGTGTAA | 0.478 ± 0.01
160 | GTGTCTCA | 0.371 ± 0.00405
161 | ACCAGGTA | 0.241 ± 0.0242
162 | GTGCAACA | 0.292 ± 0.0195
163 | GCACCCAC | 0.194 ± 0.0207
164 | GGAGAATA | 0.193 ± 0.0325
165 | AGCGTGTG | 0.281 ± 0.00182
166 | ACACCAAC | 0.4617 ± 0.00175
167 | CTGACACA | 0.297 ± 0.0288
168 | GGTGTGAA | 0.427 ± 0.00482
169 | AGATACCT | 0.179 ± 0.011
170 | CGCGTACA | 0.2538 ± 0.00208
171 | TGACGACA | 0.212 ± 0.00725
172 | CGGTGTGC | 0.381 ± 0.0324
